From PubChem BioAssay come the findings set out here.

Experiment [1] is described as follows: inhibition of Brca1/Bard1 split-luciferase complementation, confirmation, counter-screen for Mdm2/MdmX interaction inhibitor project, luminescence, single concentration (AID 504668). The conditions noted are these: Brca1/Bard1 bimolecular luciferase complementation counterscreen, at 8 µM, stronger effect = higher value. In general terms: A counterscreen serves to expose hits that act by an unwanted route or on another target.

Experiment [2] deals with PEG-3 (UniProt Q6IN02). Nature of the experiment: Peg3 promoter luciferase inhibitors, potency, dose response, cell-based, HeLa, CREF/GAPDH counter-screen panel (AID 624167). The conditions noted are these: CREF/GAPDH counter-screens; HeLa PEG-Prom luciferase reporter, overnight, run 1, dose range 1, at 100 µM (top of the series) unless noted.
For experiment [3], the target named is PEG-3 (UniProt Q6IN02). Described as above. As to conditions: CREF/GAPDH counter-screens; HeLa PEG-Prom luciferase reporter, overnight, run 2, dose range 1, at 100 µM (top of the series) unless noted.
The test system of experiment [4] is Rat fibroblasts (CREF). The description is as above. The conditions noted are these: CREF/GAPDH counter-screens; run 1, dose range 1, at 100 µM (top of the series).
Experiment [5] has as its system Rat fibroblasts (CREF). The experiment is described as above. The conditions noted are these: CREF/GAPDH counter-screens; run 2, dose range 1, at 100 µM (top of the series).

The structures appear in SMILES notation. Active and inactive are the calls of the source. The rule behind the calls is not given here.

Sequence of PEG-3 (Q6IN02 whole entry, looked up): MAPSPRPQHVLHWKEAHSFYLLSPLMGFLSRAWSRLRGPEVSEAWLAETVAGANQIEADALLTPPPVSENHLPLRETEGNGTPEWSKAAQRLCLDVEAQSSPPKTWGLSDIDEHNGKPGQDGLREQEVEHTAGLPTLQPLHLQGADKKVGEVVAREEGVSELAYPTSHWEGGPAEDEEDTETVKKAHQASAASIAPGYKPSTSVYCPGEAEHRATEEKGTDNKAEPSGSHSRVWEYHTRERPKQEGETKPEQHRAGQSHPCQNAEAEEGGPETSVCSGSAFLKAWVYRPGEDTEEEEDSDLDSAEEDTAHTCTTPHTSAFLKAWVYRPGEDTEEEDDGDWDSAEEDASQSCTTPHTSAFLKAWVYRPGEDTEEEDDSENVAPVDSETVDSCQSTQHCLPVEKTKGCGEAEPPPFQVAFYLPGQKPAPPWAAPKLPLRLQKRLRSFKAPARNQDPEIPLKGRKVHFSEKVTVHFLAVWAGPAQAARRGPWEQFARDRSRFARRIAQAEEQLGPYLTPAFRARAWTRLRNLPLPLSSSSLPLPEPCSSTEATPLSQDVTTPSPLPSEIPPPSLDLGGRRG

Regarding `COc1cccc(/C=N/NC(=O)c2c(C)nc3ccc(Cl)cn23)c1O`, the inhibition (as a rule, the drop in the measured response relative to a control, in per cent) was 34.5% (active) in experiment [1]; 59.6% in experiment [2]; 61.9% in experiment [3]; 44.7% in experiment [4]; 46.7% in experiment [5].
Consider `Cc1cc(C=C2C(=O)c3ccccc3C2=O)c(C)n1-c1ccccc1`, for which the inhibition is 34.3% (active) in experiment [1], 62.9% in experiment [2] and 80.6% in experiment [3].
The matching figures for `Cc1cc(C(=O)COC(=O)C2=COCCO2)c(C)n1-c1ccccc1`: 31.6% (active), 101% and 101%.
The like results for `COc1ccc(C(O)(CC(C)C)C(CN2CCOCC2)c2ccccc2)cc1` (stereo not drawn) were, in that order, 30.5% (active), 100% and 100%.
For the compound `FC(F)(F)c1cccc(NC(=S)N(CCCN2CCCC2)Cc2cccn2Cc2ccc(Cl)cc2)c1`, the inhibition in experiment [1] is 30.3% (active).
For `COc1ccccc1C(=O)Nc1nc2ccccc2s1`, the inhibition in experiment [1] is 31.7% (active); in experiment [2], 101%; in experiment [3] it was 98%; in experiment [4], 100%; in experiment [5] it was 99.5%.
In the case of `COc1ccc(C(NC(=O)C(C)C)c2ccc3cccnc3c2O)cc1` (stereo not drawn), the inhibition is 28.9% (active) in experiment [1]; 67.9% in experiment [2]; 60.6% in experiment [3]; 75.6% in experiment [4]; 61.5% in experiment [5].
The matching figures for `Cc1cc(NC(c2ccc(Cl)cc2)c2ccc3cccnc3c2O)no1` (stereo not drawn): 27.4% (active), 37.1%, 87.1%, 37.2% and 44.8%.
For the compound `CCN(CC)c1ccc2nc3ccc(N)cc3[n+](-c3ccccc3)c2c1`, the results for the inhibition in experiment [1], in experiment [2] and in experiment [3] were 23.6% (active), 101% and 102%, respectively.
As to `O=C(CNc1ccccc1)N/N=C/c1c(O)ccc2ccccc12`, the inhibition in experiment [1] was 26.6% (active); in experiment [2], 44.6%; in experiment [3], 64.1%; in experiment [4] it was 73.1%; in experiment [5] it was 49.7%.
The like results for `CCOc1ccc(C(=O)O/N=C(\N)c2ccccn2)cc1` were, in that order, 33% (active), 98%, 98.8%, 97.8% and 98.6%.
The like results for `Nc1nonc1-n1nnc(C(=O)N/N=C/c2cc(Br)ccc2O)c1CNc1ccccc1` were, in that order, 30.5% (active), 89.3%, 81.9%, 54.5% and 59.3%.
